The values below come from PubChem BioAssay (EPA / NIEHS).

Records with an inconclusive call do not appear. Some compounds were tested as several samples or in several runs, with calls that do not always agree. Calls of active or inactive are those of the source. Rule for the calls: active = hit-call score of the fitted dose curve at least 0.9, where 1 is the maximum; inconclusive = response in the unintended direction; inactive = score below 0.9.

What is called AC50 is the midpoint of the concentration-response curve, whichever way the signal moves.

Assay [1] is described as follows: ATG_XTT_Cytotoxicity: Cytotoxicity Assessment in the Attagene TRANS-FACTORIAL HepG2 Assay (AID 2283584).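 For AC50: XTT signal for cell number as viability in transfected HepG2 cells; cells exposed to compound for 24 h before reading; active means loss of viability signal versus DMSO baseline.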 In a few lines:
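HepG2 cells transiently transfected with GAL4-UAS multiple reporter units, dosed 24 h; cytotoxicity read by XTT as loss of signal versus DMSO baseline.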

Assay [2] in a line: TOX21_p53_BLA_p2_viability: Viability Assessment in the Tox21 HCT-116 p53 Agonism Beta-lactamase Assay, Phase 2 (AID 2283591).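 Note: actives lower the ATP signal meaning cytotoxicity.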 Summed up: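 Cytotoxicity readout: CellTiter-Glo ATP luminescence, 30 min at room temperature, after the beta-lactamase read. Cells were HCT116 exposed 16 h at 37C to compounds pin-transferred at 217-fold dilution from DMSO stocks.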
In assay [3] the target is Cellular tumor antigen p53 (Homo sapiens) (UniProt P04637). The assay can be described thus: TOX21_p53_BLA_p2_ratio: Tox21 HCT-116 p53 Agonism Beta-lactamase Assay, Ratio, Phase 2 (AID 2283592). Summed up: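 First, HCT116 reporter cells settle for 5 h at 37C. Next, DMSO compound solutions are pinned in (217-fold dilution) and left 16 h. Finally, CCF4-AM substrate is loaded 2 h at room temperature and the 460/530 nm ratio read.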

Assay [4] has the same target. The assay can be described thus: TOX21_p53_BLA_p3_ratio: Tox21 HCT-116 p53 Agonism Beta-lactamase Assay, Ratio, Phase 3 (AID 2283596). In a few lines:
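Cells were seeded at 4000/well, rested 5 h at 37C, then dosed with DMSO compound solutions (217-fold dilution) for 16 h. CCF4-AM substrate was loaded for 2 h at room temperature, and the 460/530 nm emission ratio was fitted for gain of signal versus DMSO.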

Assay [5] can be described thus: TOX21_p53_BLA_p5_viability: Viability Assessment in the Tox21 HCT-116 p53 Agonism Beta-lactamase Assay, Phase 5 (AID 2283600). Summed up: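 Decreased CellTiter-Glo luminescence denotes lost viability. Exposure: 16 h at 37C, 5% CO2, with compounds from DMSO stocks diluted 217-fold in wells of 4000 cells.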
Assay [6] can be described thus: TOX21_p53_BLA_p3_viability: Viability Assessment in the Tox21 HCT-116 p53 Agonism Beta-lactamase Assay, Phase 3 (AID 2283593).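 Note: cells exposed to compound for 16 h before reading.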 Summed up: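 Cellular ATP was quantified by CellTiter-Glo luminescence, read after 30 min at room temperature. Beforehand, HCT116 cells (4000/well) received compound 5 h post-seeding, 217-fold diluted from DMSO, then incubated 16 h at 37C.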

A short description of assay [7]: TOX21_p53_BLA_p4_viability: Viability Assessment in the Tox21 HCT-116 p53 Agonism Beta-lactamase Assay, Phase 4 (AID 2283597).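 Note: hits lower the luminescence signal meaning cytotoxicity.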 In a few lines:
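4000 HCT116 cells per well; 5 h attachment; compounds from DMSO, 217-fold dilution; 16 h at 37C. Then CCF4-AM, 2 h RT, followed by CellTiter-Glo, 30 min RT, luminescence. Decrease = cytotoxicity.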

The target of assay [8] is Cellular tumor antigen p53 (Homo sapiens) (UniProt P04637). The assay is described as follows: TOX21_p53_BLA_p4_ratio: Tox21 HCT-116 p53 Agonism Beta-lactamase Assay, Ratio, Phase 4 (AID 2283601). In a few lines:
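Signal is the blue/green (460nm/530nm) ratio of cleaved versus uncleaved CCF4-AM substrate, read after 2 h substrate loading. Cells were HCT116 carrying the p53-responsive beta-lactamase reporter, dosed 16 h at 37C, 5% CO2; CellTiter-Glo measured in parallel.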

Assay [9] shares this target. The assay can be described thus: TOX21_p53_BLA_p5_ratio: Tox21 HCT-116 p53 Agonism Beta-lactamase Assay, Ratio, Phase 5 (AID 2283599). Summed up:
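Beta-lactamase reporter ratio (blue 460 nm over green 530 nm, 405 nm excitation) after 2 h CCF4-AM loading, in HCT-116 cells exposed 16 h at 37 C to compounds pinned at 217-fold dilution. Increases relative to DMSO baseline scored.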

Chain of Cellular tumor antigen p53 (Homo sapiens) (P04637 whole entry, looked up): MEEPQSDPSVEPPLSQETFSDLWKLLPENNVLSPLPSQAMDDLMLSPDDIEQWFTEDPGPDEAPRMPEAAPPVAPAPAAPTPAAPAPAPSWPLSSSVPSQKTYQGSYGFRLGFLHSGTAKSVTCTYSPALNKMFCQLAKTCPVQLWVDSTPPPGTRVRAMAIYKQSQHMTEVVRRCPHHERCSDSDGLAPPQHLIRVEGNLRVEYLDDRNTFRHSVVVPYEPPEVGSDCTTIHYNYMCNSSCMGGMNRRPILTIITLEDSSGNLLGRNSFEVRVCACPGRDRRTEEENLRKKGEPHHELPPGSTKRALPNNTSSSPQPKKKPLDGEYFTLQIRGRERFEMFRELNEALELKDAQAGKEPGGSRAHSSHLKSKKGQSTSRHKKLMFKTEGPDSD

Take `Cc1cc(C2(c3cc(C)c(O)cc3C)OS(=O)(=O)c3ccccc32)c(C)cc1O`: the result in assay [1], in assay [2], in assay [3], in [4] and in assay [5] was inactive.

On to `CC(=O)OCC=Cc1ccccc1`, for which the call in assay [1], in assay [2], in assay [6], in [4], in [7] and in assay [8] was inactive.

As to `O=[N+]([O-])c1ccc(Nc2ccc(Nc3ccccc3)c(S(=O)(=O)O)c2)c([N+](=O)[O-])c1`, the call in assay [1], in assay [2] and in assay [5] was inactive.

As to `CSc1nc(NC2CC2)nc(NC(C)(C)C)n1`, the outcome in assay [1], in [2], in [6], in [7] and in [9] was inactive.

Regarding `C=CC(=O)OCCn1c(=O)n(CCOC(=O)C=C)c(=O)n(CCOC(=O)C=C)c1=O`, the AC50 in [1] is 71 µM (active); in assay [2], 46.1 µM (active); in assay [7], 15.4 µM (active). In addition, the call in [6], in assay [9], in [5] and in assay [8] was inactive.

Take `CC(C)c1cccc(O)c1`: the call in assay [1], in assay [2], in assay [6], in [4], in assay [7] and in assay [9] was inactive. Besides, the compound was classed as inactive in assay [5] and in assay [8].

`C#C[C@]1(O)CC[C@H]2[C@@H]3CCC4=Cc5oncc5C[C@]4(C)[C@H]3CC[C@@]21C`: the concentration at half-maximal activity (AC50) in assay [1] was 151 µM (active). The call in [2], in assay [6], in assay [4], in [7], in [9] and in assay [5] was inactive. In [8], the result was inactive.

Consider `CC1CCC2CC1C2(C)C` (stereo not given), for which the compound was classed as inactive in assay [1], in assay [2], in assay [3], in assay [4], in [9] and in assay [5].

As to `Cc1ccccc1C=O`, the compound was classed as inactive in assay [1], in assay [2], in [6], in assay [4], in [9] and in assay [5]. In addition, in assay [8], the result was inactive.

As to `CC1=CCC(O)(C(C)C)CC1` (stereo not given), the compound was classed as inactive in assay [1], in assay [2], in assay [4], in assay [9] and in assay [8].

Regarding `O=C1CCCCCCCCCCCCCCO1`, the compound was called inactive in assay [1], in assay [2], in [3], in [9], in [5] and in [8].

Turning to `CC(=O)OCCOC(C)=O`, the compound was classed as inactive in [1], in assay [2], in assay [6], in [4], in [7] and in [9]. Moreover, the compound was classed as inactive in assay [5] and in assay [8]. In addition, the AC50 in assay [4] is 87.2 µM (active).

As for `Nc1cccc(S(=O)(=O)c2cccc(N)c2)c1`, the compound was called inactive in assay [1], in assay [2], in [6], in assay [4], in assay [7] and in assay [9]. Also, the result in assay [5] and in [8] was inactive.

Consider `O=C(O)c1ccc(C(=O)O)cc1`, for which the call in assay [1], in assay [2], in assay [6], in assay [4], in [7] and in assay [9] was inactive. In addition, the compound was called inactive in assay [5] and in assay [8].

As for `O=C1CCc2ccccc2O1`, the outcome in assay [1], in assay [2], in assay [4], in [9], in assay [5] and in [8] was inactive.

Turning to `CC(=O)[O][Al][O]C(C)=O`, the outcome in assay [1], in [2] and in [5] was inactive.

Consider `c1cc(C(c2ccc(OCC3CO3)cc2)c2ccc(OCC3CO3)cc2)ccc1OCC1CO1` (stereo not given), for which the compound was classed as inactive in assay [1], in assay [2], in assay [6], in assay [7] and in [5].

Take `O=S(=O)(O)c1ccc(O)c2ncccc12`: the result in assay [1], in [2], in assay [6], in assay [4], in [9] and in assay [5] was inactive. Also, the result in assay [8] was inactive.

With `CCCCCC=CCC(=O)OC`, the compound was called inactive in assay [1], in assay [2], in assay [6], in assay [4] and in assay [5].

For the compound `O=c1cc(-c2ccccc2)oc2cc(O)cc(O)c12`, the outcome in [1], in assay [2], in assay [6], in assay [4] and in [5] was inactive. Also, the AC50 in assay [9] is 22.3 µM (active); in assay [8], 46.1 µM (active).

As for `COC(=O)c1ccc(C)cc1`, the compound was called inactive in [1], in [3], in assay [6], in assay [4], in assay [9] and in assay [5]. Moreover, the outcome in assay [8] was inactive. Moreover, the half-maximal activity concentration (AC50) in assay [4] is 0.000353 µM (active); in assay [8] it was 0.000134 µM (active).

`C[C@H]1C[C@@H]2[C@H]([C@@H](O)C[C@@]3(C)[C@H]2CC[C@]3(O)C(=O)CO)[C@@]2(C)C=CC(=O)C=C12`: the call in assay [1], in [2], in [6], in [4], in assay [7] and in assay [8] was inactive.

Regarding `CCC(=O)OCCC(C)CCC=C(C)C` (stereo not given), the compound was called inactive in [1], in assay [2], in assay [3], in assay [4], in assay [9] and in assay [5].

Consider `C=C(C)C(=O)O`, for which the compound was called inactive in assay [1], in [2], in [6], in [4], in [7] and in assay [9]. The compound was classed as inactive in [5] and in [8].

Regarding `CC1CCC(C(C)CS)CC1S` (stereo not given), the half-maximal activity concentration (AC50) in assay [1] was 152 µM (active). Besides, the outcome in assay [3], in [6], in [4], in assay [7], in assay [9] and in [5] was inactive. In [8], the result was inactive.

Regarding `CCCCOCCOCCSC#N`, the compound was called inactive in assay [1], in assay [2], in assay [4], in assay [7], in [9] and in assay [5]. Moreover, in assay [8], the outcome was inactive.

Regarding `CCCCCCCCCCCCN(CCCCCCCCCCCC)CCCCCCCCCCCC`, the compound was classed as inactive in assay [1], in assay [3], in [6], in [4] and in [7].

As to `NCCOCCO`, the result in assay [1], in [3], in assay [6], in [4], in assay [7] and in assay [9] was inactive. Also, the outcome in assay [8] was inactive.

As to `CCCCc1ccc(N)cc1`, the compound was called inactive in assay [1], in assay [2], in assay [6], in [4], in assay [7] and in [9]. Also, in assay [8], the outcome was inactive.

On to `CC(C)[C@@H]1CC[C@@H](C)CC1=O`, for which the compound was called inactive in assay [1], in assay [3], in assay [6], in assay [4], in assay [7] and in [9]. Besides, the result in [8] was inactive.

For the compound `CC(C)=CCC[C@](C)(O)[C@@H]1CC=C(C)CC1`, the outcome in assay [1], in assay [2], in [4], in [9], in assay [5] and in assay [8] was inactive.

As to `C=CC(=O)OCC(O)COc1ccccc1` (stereo not given), the result in assay [1], in assay [9] and in assay [5] was inactive. Also, the AC50 in assay [2] is 45.5 µM (active); in [6] it was 75.6 µM (active); in [8] it was 37.6 µM (active).

For `C=CC[N+](C)(C)CC=C`, the compound was classed as inactive in assay [1], in assay [3], in assay [6], in assay [4], in assay [7] and in assay [9]. The compound was called inactive in assay [5] and in [8].

`CC1(C)[C@@H]2CC[C@@]1(C)[C@H](O)C2`: the compound was classed as inactive in assay [1], in assay [2], in [6] and in [4].

Regarding `CC(C)CCCCCCCOC(=O)c1ccc(C(=O)OCCCCCCCC(C)C)c(C(=O)OCCCCCCCC(C)C)c1`, the compound was classed as inactive in assay [1], in assay [2], in assay [4], in assay [9] and in assay [8].

For the compound `C/C=C(\C)C(=O)OCc1ccccc1`, the call in [1], in assay [3], in [6], in assay [4], in assay [7] and in assay [5] was inactive. The result in assay [8] was inactive.

`FC1(F)C(F)(F)C(F)(F)C2(F)C(F)(C1(F)F)C(F)(F)C(F)(F)C1(F)C(F)(F)C(F)(F)C(F)(F)C(F)(F)C12F` (stereo not given): the outcome in assay [1], in [2], in assay [3], in [4], in assay [9] and in [5] was inactive. Moreover, the outcome in [8] was inactive.

For the compound `c1ccc2[nH]ccc2c1`, the outcome in assay [1], in assay [3], in assay [6], in [4], in [7] and in [9] was inactive. Further, the result in assay [5] and in assay [8] was inactive.
